Only some compounds are listed: those with a hit (about 10% of all), similar ones and a draw of the others.
G9a inh: qHTS Assay for Inhibitors of Histone Lysine Methyltransferase G9a; Histone-lysine N-methyltransferase EHMT2 (Homo sapiens), Q96KQ7; G9a H3K9 monomethylation, AlphaScreen, 2 h; Potency, µM (titrated, usually from 102 µM), for the others: at the top dose activity, negative = inhibition, most hits filed as inhibitors; 350,000 tested, 8.8% active; AID 504332, 2011; also: potency is read from the fitted curve at half-maximal effect; % is scaled to controls: 0 for no effect and ±100 for the full control effect; nearly all actives have a fitted effect of over 75% in size
Target sequence (Q96KQ7 913-1193 limits assumed): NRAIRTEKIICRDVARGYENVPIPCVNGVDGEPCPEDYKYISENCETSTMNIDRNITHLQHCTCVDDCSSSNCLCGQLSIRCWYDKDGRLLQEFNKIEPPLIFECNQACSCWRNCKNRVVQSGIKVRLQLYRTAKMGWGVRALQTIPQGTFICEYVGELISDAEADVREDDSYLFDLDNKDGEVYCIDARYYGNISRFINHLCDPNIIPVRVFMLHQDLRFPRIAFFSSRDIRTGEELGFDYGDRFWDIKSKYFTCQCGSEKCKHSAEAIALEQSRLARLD
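Methyltransferase reactions run at room temperature for 2 h (20 nM enzyme, 500 nM biotin-H3K9 peptide, 20 uM SAM) after a 15 min compound preincubation; product detected by AlphaScreen beads and anti-H3K9me1 antibody.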
BAZ2B inh: qHTS Assay for Inhibitors of BAZ2B | Bromodomain adjacent to zinc finger domain protein 2B (Homo sapiens), Q9UIF8 | AlphaScreen BAZ2B-H3K14Ac peptide displacement | Potency, µM (titrated, usually from 114 µM), for inactives: top-dose activity change, negative = inhibition, usual class: inhibitors | 360,000 tested, 4.4% active | AID 504333, 2011; also: potency is read from the fitted curve at half-maximal effect; % is scaled to controls: 0 for no effect and ±100 for the full control effect; nearly all actives have a fitted effect of over 60% in size
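Protein-peptide AlphaScreen: BAZ2B 50 nM, b-H3K14Ac 50 nM, 1x PBS pH 7.4 + 0.01% Tween-20. Preincubation 30 min RT; cpd 30 min RT (top 110 uM); beads 20 min RT, light-protected.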
JMJD2A Tudor inh: qHTS Assay for Inhibitors of JMJD2A-Tudor Domain. AlphaScreen JMJD2A-Tudor / H3K4me3 peptide binding. Lysine-specific demethylase 4A (Homo sapiens), O75164. AID 504339, 2011. Potency, µM (doses to about 114 µM), for the others: at the top dose activity change, negative = inhibition, most hits filed as inhibitors. 390,000 tested, 4.4% active; also: potency is read from the fitted curve at half-maximal effect; % is scaled to controls: 0 for no effect and ±100 for the full control effect; nearly all actives have a fitted effect of over 50% in size
CtBP-E1A blk: qHTS Assay for Inhibitors of the CtBP/E1A Interaction; AID 651724, 2012; activity change, % (concentration not given with the values); AlphaScreen GST-E1A/His-CtBP binding, 1536-well; hits give low values; CtBP / adenovirus E1A interaction (AlphaScreen); 340,000 tested, 0.49% active; in the data active = activity change below about -65%; inconclusive = mostly about -30% to -63%; also: % is scaled to controls: 0 for no effect and ±100 for the full control effect
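Homogeneous bead-based format: GST-tagged E1A captured on glutathione donor beads, His-tagged CtBP on nickel acceptor beads; compounds precede bead addition by 2 h at 37 °C.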
HP1b binding inh: HTS for Inhibitors of HP1-beta Chromodomain Interactions with Methylated Histone Tails. Chromobox protein homolog 1 (Homo sapiens), P83916. AlphaScreen HP1-beta / biotin-H3K9me3 peptide binding. Potency, µM (top dose mostly 114 µM), for the others: at the top dose activity change, negative = inhibition, most hits filed as inhibitors. 390,000 tested, 0.56% active; also: potency is read from the fitted curve at half-maximal effect; nearly all actives have a fitted effect of over 70% in size
Target sequence (P83916 whole entry, looked up): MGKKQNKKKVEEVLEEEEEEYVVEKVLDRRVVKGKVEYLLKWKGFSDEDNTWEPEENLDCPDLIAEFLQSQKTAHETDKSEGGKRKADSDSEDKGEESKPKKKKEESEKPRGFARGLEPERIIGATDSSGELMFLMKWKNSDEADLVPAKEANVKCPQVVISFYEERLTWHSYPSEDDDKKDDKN
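AlphaScreen: HP1-beta (50 nM) preformed 30 min with biotin-H3(1-18)K9me3 peptide (50 nM) in PBS pH 7.4, 0.01% Tween-20. Compound added for 30 min at RT, then streptavidin donor/nickel chelate acceptor beads (10 ug/mL) for 30 min.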
Six1-Eya2 blk: qHTS Assay for Inhibitors of the Six1/Eya2 Interaction; AlphaScreen GST-Six1/His-Eya2 binding, biochemical; hits give low values; activity change, % (no concentration beside the values); 360,000 tested, 0.56% active; AID 651725, 2012; in the data active = activity change below about -65%; inconclusive = mostly about -30% to -63%; also: % is scaled to controls: 0 for no effect and ±100 for the full control effect
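GST-Six1 + His-Eya2 (5X stock: 250/500 nM); Tris pH 8.0, 300 mM NaCl, 0.05% BSA, 0.02% Tween 20; GSH donor/Ni acceptor beads; 1 h 37 °C dark; AlphaScreen readout.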
* = called active by the depositor; ? = inconclusive; nt = not tested or not shown; [ ] = another dose, or the depositor's remark. Unless noted, calls follow the shape of the dose curve; as a rule, active = well fitted inhibition curve with a large enough effect; inconclusive = small, poorly fitted or top-dose-only effect; inactive = no such curve, though single readings can be large or run the other way.

SMILES | G9a inh | BAZ2B inh | JMJD2A Tudor inh | CtBP-E1A blk | HP1b binding inh | Six1-Eya2 blk
CCOC(=O)CNC(=O)N1C[C@H]2CON(C)[C@H]2C[C@H]1c1ccccc1Br | nt | nt | nt | 4 | nt | 11
C=CCn1c(=O)c2ccccc2n2c(SCC(=O)c3ccccc3)nnc12 | 22µM* | 1% | -11%[11.4 µM] | -2 | -19% | -3
CCOC(=O)CC1C(=O)NCCN1C(=S)NC(=O)c1ccccc1OC (stereo not given) | nt | -1% | 28µM* | -2 | -12% | 9
COc1ccc(-c2cc(C(F)(F)F)nc(SCCC(=O)N3CCOCC3)n2)cc1 | 20%[59 µM] | 2% | 0% | 1 | 33% | 9
Cc1ccc(N(C(=O)CS(=O)CC(=O)Nc2ccc(F)cc2)C(C)C(=O)NC(C)(C)C)cc1 (stereo not given) | 71µM* | 0% | 2% | 0 | 15% | 8
COc1ccc(C2=C(Nc3ccc(C)cc3C)c3ccccc3C2=O)cc1 | ? | -25% | 28µM* | nt | -20% | nt
O=C(NC1CCCCC1)c1n[nH]c2c1CC(c1ccccc1)CC2 (stereo not given) | -11%[2.33 µM] | -3% | -20% | nt | 21% | 8
O=C(O)CCc1ccc(-c2ccc(F)cc2)n1CCC(=O)O | 11µM* | -21% | -20% | 8 | 30% | 2
Cc1ccsc1/C=N/n1c(-c2ccccc2)n[nH]c1=S | 1.8µM* | 3% | 28µM* | 5 | 11% | 0
CCOc1cc(C2CC(=O)Nc3c2c(=O)nc(SCc2cccc(Cl)c2)n3C)ccc1O (stereo not given) | -5%[59 µM] | ? | -18% | nt | 31% | nt
CCC(=O)N(Cc1ccco1)c1nc(-c2ccc(OC)cc2)cs1 | 8%[59 µM] | -4% | -16% | 1 | 22% | 6
Cc1c(C(=O)NCc2ccc(F)cc2)oc2ccc(S(=O)(=O)N3CCOCC3)cc12 | 2% | 6% | 4% | -11 | 16% | -4
O=C1NC(CCc2ccccc2)C(=O)N1CCOc1ccccc1 (stereo not given) | -3% | 6% | -10% | 13 | 41% | -3
O=C(CC1CCCC1)NNC(=O)c1ccc(F)cc1 | 10%[12.7 µM] | 11% | -1% | 1 | 33% | 1
O=C(CSc1nnc(-c2ccncc2)n1Cc1ccco1)OC1CCCCC1 | -39%[12.7 µM] | -31% | -10% | 6 | 23% | 0
CC(=O)c1ccc(NC(=S)N2CCN(c3ccccn3)CC2)cc1 | 17% | 4% | 0% | 7 | 27% | 0
Cc1nn(Cc2ccc(F)cc2)c(C)c1NC(=O)c1cc(-c2ccco2)on1 | 56µM* | -32% | -11% | -3 | 8% | 0
Cc1cc2oc(=O)cc(CN(C)Cc3cccc(F)c3)c2cc1C | -1%[2.33 µM] | 26% | 46% | 23 | 72% | 9
COc1ccc(N2CCN(C(=O)c3ccccc3N(C)S(=O)(=O)c3ccccc3)CC2)cc1 | 45µM* | ? | -35% | -7 | -13% | -15
Cc1c(CCC(=O)NCCCCCC(=O)O)c(=O)oc2cc3occ(-c4ccccc4)c3cc12 | ? | ? | -6% | nt | 35% | -68*
Nc1nc(SCC(=O)Nc2cccnc2Cl)n[nH]1 | 11%[0.0925 µM] | -11% | ? | nt | 17% | -5
CN1C(=O)C(O)(CC(=O)/C=C/c2ccco2)c2cc(Br)ccc21 (stereo not given) | 35µM* | -28% | -35% | -8 | 8% | -1
CN(C)S(=O)(=O)c1cccc(NC(=S)N/N=C/C2CC=CCC2)c1 (stereo not given) | 5.6µM* | -25% | 13µM* | 4 | 38% | 1
O=C(N/N=C\c1c(O)ccc2ccccc12)c1ccc(O)cc1 | nt | -5% | ? | ? | 0% | -65*
O=C(NC(Cc1ccccc1)C(=O)OCC(=O)N1CCc2ccccc21)c1ccco1 (stereo not given) | 14µM* | -1% | -11% | -1 | 9% | -8
SMILES | G9a inh | BAZ2B inh | JMJD2A Tudor inh | CtBP-E1A blk | HP1b binding inh | Six1-Eya2 blk
O=C(c1cccc(S(=O)(=O)N2CCc3ccccc32)c1)N1CCCC(C(F)(F)F)C1 (stereo not given) | 11% | 3% | -22% | 7 | 5% | 1
O=[N+]([O-])c1ccc(S(=O)(=O)Nc2ccc(S(=O)(=O)N3CCCC3)cc2)cc1 | 35µM* | -21% | -1% | 3 | 14% | -6
CCc1nc2c(OCc3cccc(Cl)c3)cccn2c1N(C)C(=O)C1CC1 | nt | nt | nt | -3 | nt | -21
CCOc1ccc(NS(=O)(=O)c2ccc3c4c(cccc24)C(=O)N3)cc1 | -48%[59 µM] | -39% | ? | nt | -1% | nt
COc1cc(C(=S)N2CCN(c3ccccc3Cl)CC2)cc(O)c1O | 1.8µM* | 50µM* | 32µM* | 10 | 11µM* | -15
Cn1cnc([N+](=O)[O-])c1SCC(O)CCl (stereo not given) | -5% | -23% | -16% | -6 | 32% | 5
O=[N+]([O-])/C(C(Cl)=C(Cl)Cl)=C1\Nc2ccccc2O1 | 35µM* | 50µM* | 40µM* | -8 | ? | -30
COc1cccc(Nc2nc(NCC3CCCO3)c3ccccc3n2)c1 (stereo not given) | 45µM* | -31% | -35% | 2 | -6% | 2
C=CCc1cc(Cl)ccc1OCCOCCN(C)C | 7.9µM* | 50µM* | 3.5µM* | -2 | ? | 1
Cc1ccc(C(=O)N/C(=C\c2ccc(-c3cccc([N+](=O)[O-])c3)o2)C(=O)NCCCN(C)C)cc1 | 50µM* | -38% | -25% | -7 | 3% | -11
CCOC(=O)C1CCCCN1Cc1cn(C)nc1-c1ccccc1F (stereo not given) | -36% | 2% | 5% | 4 | 18% | 11
COc1ccc(OC)c(S(=O)(=O)N2CCC(n3c(C)nc4cccnc43)CC2)c1 | 7%[59 µM] | 5% | 13% | nt | 13% | nt
O=C(Nc1ccccc1Br)C1CCN(C(=O)Cc2ccccc2)CC1 | 2%[59 µM] | 5% | -1% | 9 | 26% | 5

Source: PubChem
